According to paper PMC7862700, “An all-to-all approach to the identification of sequence-specific readers for epigenetic DNA modifications on cytosine”:

Assays:
Test in all cases: DAPPL (digital affinity profiling via proximity ligation, sequencing); 10 mM Tris-HCl pH 7.5, 50 mM NaCl, 1 mM DTT, 4% glycerol, room temperature, 30 min; GST-TFs on glutathione beads, 16-mer random dsDNA library, 0.1% formaldehyde crosslink after washing; high values mean tight binding
[1] = target: T1, FLI1 (Homo sapiens, UniProt Q01543 1-452); conditions: protein: recombinant; tags: N-terminal GST; dsDNA, one strand shown
T1 sequence: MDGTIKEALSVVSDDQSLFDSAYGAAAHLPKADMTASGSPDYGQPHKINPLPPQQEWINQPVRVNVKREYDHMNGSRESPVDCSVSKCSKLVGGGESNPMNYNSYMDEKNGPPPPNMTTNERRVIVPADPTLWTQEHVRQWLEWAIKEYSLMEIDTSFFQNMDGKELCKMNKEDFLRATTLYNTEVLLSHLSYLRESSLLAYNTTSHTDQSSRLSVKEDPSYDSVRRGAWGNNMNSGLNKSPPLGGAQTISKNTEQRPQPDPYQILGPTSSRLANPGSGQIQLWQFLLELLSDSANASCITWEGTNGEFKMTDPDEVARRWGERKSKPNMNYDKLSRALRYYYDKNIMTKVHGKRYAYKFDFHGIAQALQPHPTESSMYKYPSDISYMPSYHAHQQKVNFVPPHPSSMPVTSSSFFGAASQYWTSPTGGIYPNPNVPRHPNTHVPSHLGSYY
Procedure, shortened: (§1)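 A tag-only sample was pooled with DNA-barcoded human transcription factors that had been expressed in yeast as GST fusions and captured on glutathione beads. The pools were incubated for 30 min at room temperature with 200 nmole of a random double-stranded 16-mer DNA library in Tris/NaCl/DTT/glycerol buffer, then washed, crosslinked with 0.1% formaldehyde, proximity-ligated (BsaI/T4 ligase, 1 h, 37 °C), PCR-amplified and sequenced on an Illumina NextSeq500. Binding signal is each hexamer's read frequency for a factor divided by its frequency for the tag-only sample.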

[2] = target: T2, ELK1 (Homo sapiens, UniProt P19419 1-428); conditions: protein: recombinant; tags: N-terminal GST; dsDNA, one strand shown
T2 sequence: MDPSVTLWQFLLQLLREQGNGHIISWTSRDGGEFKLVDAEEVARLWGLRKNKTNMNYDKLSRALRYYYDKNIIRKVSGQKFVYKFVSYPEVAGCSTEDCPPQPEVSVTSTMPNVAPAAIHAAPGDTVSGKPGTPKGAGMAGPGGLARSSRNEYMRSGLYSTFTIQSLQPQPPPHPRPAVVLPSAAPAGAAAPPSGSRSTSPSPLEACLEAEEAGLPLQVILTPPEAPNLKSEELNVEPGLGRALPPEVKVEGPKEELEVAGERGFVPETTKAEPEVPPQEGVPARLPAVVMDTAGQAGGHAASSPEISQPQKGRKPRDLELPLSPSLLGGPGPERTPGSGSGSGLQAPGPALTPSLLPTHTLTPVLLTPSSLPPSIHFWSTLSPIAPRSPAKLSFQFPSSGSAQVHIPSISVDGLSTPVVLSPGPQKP
Procedure, shortened: as §1

[3] = target: T3, GABPA (Homo sapiens, UniProt Q06546 1-454); conditions: protein: recombinant; tags: N-terminal GST; dsDNA, one strand shown
T3 sequence: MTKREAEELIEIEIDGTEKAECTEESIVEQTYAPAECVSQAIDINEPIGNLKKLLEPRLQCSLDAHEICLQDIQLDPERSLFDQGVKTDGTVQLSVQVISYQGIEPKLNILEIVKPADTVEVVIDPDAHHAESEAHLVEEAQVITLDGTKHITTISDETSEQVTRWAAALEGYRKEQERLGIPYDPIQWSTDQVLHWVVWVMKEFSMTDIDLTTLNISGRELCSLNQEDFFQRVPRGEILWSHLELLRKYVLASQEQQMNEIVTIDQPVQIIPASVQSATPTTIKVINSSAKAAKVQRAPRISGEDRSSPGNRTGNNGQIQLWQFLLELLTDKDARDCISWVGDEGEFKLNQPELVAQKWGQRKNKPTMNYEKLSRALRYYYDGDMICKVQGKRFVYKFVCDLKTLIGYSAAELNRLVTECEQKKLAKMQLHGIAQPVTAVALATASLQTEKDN
Procedure, shortened: as §1

[4] = target: T4, ERG (Homo sapiens, UniProt P11308 1-479); conditions: protein: recombinant; tags: N-terminal GST; dsDNA, one strand shown
T4 sequence: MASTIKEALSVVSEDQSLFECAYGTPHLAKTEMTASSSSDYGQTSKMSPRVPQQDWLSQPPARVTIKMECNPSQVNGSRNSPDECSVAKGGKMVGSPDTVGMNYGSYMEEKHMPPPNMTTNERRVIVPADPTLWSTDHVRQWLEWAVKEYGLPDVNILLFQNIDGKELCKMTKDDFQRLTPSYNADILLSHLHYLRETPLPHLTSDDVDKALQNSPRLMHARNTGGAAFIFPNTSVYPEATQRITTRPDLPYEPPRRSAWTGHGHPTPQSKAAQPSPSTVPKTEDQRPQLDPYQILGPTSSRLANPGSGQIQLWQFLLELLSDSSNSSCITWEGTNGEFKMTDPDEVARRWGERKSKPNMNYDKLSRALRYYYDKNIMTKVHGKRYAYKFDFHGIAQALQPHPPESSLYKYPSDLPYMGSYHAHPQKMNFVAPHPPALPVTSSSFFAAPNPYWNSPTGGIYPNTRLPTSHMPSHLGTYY
Procedure, shortened: as §1

[5] = target: ELF1 (Homo sapiens, UniProt P32519 1-619); conditions: protein: recombinant; tags: N-terminal GST; dsDNA, one strand shown
Procedure, shortened: as §1

[6] = target: T5, EHF (Homo sapiens, UniProt Q9NZC4 1-300); conditions: protein: recombinant; tags: N-terminal GST; dsDNA, one strand shown
T5 sequence: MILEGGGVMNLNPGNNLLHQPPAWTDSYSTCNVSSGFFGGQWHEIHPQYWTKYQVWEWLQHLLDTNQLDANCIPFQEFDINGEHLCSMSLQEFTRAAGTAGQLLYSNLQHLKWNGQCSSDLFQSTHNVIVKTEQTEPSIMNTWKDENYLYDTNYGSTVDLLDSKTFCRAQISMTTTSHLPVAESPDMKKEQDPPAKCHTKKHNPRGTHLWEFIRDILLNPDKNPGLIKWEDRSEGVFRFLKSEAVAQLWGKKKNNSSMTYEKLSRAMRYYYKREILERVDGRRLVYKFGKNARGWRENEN
Procedure, shortened: as §1

[7] = target: SPI1 (Homo sapiens, UniProt P17947 1-270); conditions: protein: recombinant; tags: N-terminal GST; dsDNA, one strand shown
Procedure, shortened: as §1

[8] = target: SPIB (Homo sapiens, UniProt Q01892 1-262); conditions: protein: recombinant; tags: N-terminal GST; dsDNA, one strand shown
Procedure, shortened: as §1

[9] = target: T6, ELK3 (Homo sapiens, UniProt P41970 1-407); conditions: protein: recombinant; tags: N-terminal GST; dsDNA, one strand shown
T6 sequence: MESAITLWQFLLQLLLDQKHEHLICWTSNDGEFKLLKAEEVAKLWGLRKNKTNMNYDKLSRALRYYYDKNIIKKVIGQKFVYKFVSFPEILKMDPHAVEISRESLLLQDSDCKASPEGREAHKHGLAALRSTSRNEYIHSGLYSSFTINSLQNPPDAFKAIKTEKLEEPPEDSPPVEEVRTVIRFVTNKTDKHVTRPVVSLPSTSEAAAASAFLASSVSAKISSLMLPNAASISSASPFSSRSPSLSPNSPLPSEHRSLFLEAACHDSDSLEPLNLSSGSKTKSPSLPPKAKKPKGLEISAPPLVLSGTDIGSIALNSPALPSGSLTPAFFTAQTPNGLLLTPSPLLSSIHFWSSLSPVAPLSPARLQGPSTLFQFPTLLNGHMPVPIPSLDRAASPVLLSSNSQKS
Procedure, shortened: as §1

[10] = target: T7, FEV (Homo sapiens, UniProt Q99581 1-238); conditions: protein: recombinant; tags: N-terminal GST; dsDNA, one strand shown
T7 sequence: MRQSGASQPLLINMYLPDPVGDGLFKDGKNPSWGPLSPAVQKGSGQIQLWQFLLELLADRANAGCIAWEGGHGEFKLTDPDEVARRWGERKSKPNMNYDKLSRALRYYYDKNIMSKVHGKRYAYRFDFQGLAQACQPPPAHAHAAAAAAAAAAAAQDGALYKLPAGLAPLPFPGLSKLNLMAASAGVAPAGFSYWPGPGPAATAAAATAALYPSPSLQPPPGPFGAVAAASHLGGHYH
Procedure, shortened: as §1

[11] = target: ETV5 (Homo sapiens, UniProt P41161 1-510); conditions: protein: recombinant; tags: N-terminal GST; dsDNA, one strand shown
Procedure, shortened: as §1

[12] = target: HSF1 (Homo sapiens, UniProt Q00613 1-529); conditions: protein: recombinant; tags: N-terminal GST; chain copies: 3; dsDNA, one strand shown
Procedure, shortened: as §1

[13] = target: T8, SPIC (Homo sapiens, UniProt Q8N5J4 1-248); conditions: protein: recombinant; tags: N-terminal GST; dsDNA, one strand shown
T8 sequence: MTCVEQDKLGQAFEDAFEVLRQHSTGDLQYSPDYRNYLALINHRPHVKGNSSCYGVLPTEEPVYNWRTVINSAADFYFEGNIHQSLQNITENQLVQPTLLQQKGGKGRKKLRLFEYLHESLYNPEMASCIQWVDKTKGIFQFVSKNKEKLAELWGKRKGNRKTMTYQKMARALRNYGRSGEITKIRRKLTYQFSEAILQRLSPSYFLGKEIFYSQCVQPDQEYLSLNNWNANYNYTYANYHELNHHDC
Procedure, shortened: as §1

[14] = target: ELF4 (Homo sapiens, UniProt Q99607 1-663); conditions: protein: recombinant; tags: N-terminal GST; dsDNA, one strand shown
Procedure, shortened: as §1

[15] = target: T9, ELK4 (Homo sapiens, UniProt P28324-2 1-405); conditions: protein: recombinant; tags: N-terminal GST; dsDNA, one strand shown
T9 sequence: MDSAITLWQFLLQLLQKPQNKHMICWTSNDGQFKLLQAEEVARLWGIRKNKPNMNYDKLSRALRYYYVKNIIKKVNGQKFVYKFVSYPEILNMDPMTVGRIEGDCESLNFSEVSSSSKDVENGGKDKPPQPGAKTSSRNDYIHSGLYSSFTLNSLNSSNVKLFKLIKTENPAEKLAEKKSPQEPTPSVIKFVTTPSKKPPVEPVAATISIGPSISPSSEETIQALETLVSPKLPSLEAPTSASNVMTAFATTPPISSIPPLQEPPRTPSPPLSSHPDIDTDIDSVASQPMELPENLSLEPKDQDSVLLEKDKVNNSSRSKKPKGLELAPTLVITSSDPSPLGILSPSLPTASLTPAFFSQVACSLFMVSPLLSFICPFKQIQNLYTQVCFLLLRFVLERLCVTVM
Procedure, shortened: as §1

[16] = target: T10, ETV2 (Homo sapiens, UniProt O00321 1-342); conditions: protein: recombinant; tags: N-terminal GST; dsDNA, one strand shown
T10 sequence: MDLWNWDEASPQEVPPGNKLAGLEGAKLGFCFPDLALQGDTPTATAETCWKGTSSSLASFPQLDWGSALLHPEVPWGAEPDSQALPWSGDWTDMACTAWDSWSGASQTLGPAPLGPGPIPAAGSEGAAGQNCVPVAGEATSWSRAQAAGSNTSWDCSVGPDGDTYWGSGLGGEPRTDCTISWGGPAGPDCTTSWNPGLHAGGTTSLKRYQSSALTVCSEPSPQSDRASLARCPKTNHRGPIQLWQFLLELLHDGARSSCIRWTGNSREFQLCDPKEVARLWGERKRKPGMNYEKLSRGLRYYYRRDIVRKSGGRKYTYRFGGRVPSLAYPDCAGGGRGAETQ
Procedure, shortened: as §1

[17] = target: T11, ELF3 (Homo sapiens, UniProt P78545 1-371); conditions: protein: recombinant; tags: N-terminal GST; dsDNA, one strand shown
T11 sequence: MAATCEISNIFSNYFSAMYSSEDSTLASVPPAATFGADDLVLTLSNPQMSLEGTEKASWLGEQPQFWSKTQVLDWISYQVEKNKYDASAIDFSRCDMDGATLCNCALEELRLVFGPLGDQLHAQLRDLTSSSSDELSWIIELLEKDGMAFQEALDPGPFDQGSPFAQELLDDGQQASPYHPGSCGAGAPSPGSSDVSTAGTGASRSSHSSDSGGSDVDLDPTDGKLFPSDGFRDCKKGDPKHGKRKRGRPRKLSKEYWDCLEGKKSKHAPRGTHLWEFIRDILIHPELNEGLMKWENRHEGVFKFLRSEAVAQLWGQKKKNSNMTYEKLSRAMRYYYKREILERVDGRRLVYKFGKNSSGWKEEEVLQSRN
Procedure, shortened: as §1

[18] = target: CRX (Homo sapiens, UniProt O43186 1-299); conditions: protein: recombinant; tags: N-terminal GST; dsDNA, one strand shown
Procedure, shortened: as §1

[19] = target: ETV1 (Homo sapiens, UniProt P50549 1-477); conditions: protein: recombinant; tags: N-terminal GST; dsDNA, one strand shown
Procedure, shortened: as §1

CRX, sequence (O43186 whole entry): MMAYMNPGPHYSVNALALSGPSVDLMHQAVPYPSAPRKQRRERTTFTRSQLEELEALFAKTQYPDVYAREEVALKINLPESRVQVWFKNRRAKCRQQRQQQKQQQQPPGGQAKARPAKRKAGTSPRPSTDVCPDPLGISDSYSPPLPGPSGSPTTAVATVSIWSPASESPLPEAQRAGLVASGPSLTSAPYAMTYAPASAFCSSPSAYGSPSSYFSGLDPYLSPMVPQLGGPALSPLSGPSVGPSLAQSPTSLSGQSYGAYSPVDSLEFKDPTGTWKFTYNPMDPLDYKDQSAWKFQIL
ETV5, sequence (P41161 whole entry): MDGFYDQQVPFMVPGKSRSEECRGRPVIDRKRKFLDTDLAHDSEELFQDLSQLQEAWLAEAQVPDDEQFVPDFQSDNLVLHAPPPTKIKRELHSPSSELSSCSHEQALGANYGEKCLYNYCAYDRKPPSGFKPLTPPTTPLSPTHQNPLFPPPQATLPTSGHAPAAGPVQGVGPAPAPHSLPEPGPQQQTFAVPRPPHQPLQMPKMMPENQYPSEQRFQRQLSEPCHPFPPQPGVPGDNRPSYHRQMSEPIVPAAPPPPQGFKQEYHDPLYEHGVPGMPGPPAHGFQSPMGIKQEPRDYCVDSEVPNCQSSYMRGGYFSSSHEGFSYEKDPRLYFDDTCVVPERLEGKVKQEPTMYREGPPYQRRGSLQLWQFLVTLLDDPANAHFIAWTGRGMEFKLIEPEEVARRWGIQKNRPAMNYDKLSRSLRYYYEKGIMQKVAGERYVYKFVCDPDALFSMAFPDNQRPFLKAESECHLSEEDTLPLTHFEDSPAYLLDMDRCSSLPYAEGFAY
SPIB, sequence (Q01892 whole entry): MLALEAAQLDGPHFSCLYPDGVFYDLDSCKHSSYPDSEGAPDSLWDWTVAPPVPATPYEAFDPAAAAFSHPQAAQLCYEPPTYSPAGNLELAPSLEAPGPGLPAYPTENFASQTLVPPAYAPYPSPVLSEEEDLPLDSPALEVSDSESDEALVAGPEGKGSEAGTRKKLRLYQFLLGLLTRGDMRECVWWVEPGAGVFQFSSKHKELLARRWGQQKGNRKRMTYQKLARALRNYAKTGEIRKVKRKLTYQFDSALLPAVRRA
HSF1, sequence (Q00613 whole entry): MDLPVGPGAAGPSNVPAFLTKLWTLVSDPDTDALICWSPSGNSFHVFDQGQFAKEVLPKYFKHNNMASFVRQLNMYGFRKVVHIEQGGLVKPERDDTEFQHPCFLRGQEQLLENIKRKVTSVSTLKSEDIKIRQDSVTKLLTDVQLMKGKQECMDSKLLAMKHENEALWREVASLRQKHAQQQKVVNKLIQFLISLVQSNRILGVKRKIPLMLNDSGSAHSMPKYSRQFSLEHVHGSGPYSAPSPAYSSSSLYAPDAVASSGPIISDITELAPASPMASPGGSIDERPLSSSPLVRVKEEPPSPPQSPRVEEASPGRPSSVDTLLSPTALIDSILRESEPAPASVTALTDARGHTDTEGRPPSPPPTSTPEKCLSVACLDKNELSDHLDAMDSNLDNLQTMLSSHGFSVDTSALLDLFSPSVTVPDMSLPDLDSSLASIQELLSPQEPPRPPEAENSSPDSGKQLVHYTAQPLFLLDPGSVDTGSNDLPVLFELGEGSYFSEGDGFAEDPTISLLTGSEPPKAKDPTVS
ETV1, sequence (P50549 whole entry): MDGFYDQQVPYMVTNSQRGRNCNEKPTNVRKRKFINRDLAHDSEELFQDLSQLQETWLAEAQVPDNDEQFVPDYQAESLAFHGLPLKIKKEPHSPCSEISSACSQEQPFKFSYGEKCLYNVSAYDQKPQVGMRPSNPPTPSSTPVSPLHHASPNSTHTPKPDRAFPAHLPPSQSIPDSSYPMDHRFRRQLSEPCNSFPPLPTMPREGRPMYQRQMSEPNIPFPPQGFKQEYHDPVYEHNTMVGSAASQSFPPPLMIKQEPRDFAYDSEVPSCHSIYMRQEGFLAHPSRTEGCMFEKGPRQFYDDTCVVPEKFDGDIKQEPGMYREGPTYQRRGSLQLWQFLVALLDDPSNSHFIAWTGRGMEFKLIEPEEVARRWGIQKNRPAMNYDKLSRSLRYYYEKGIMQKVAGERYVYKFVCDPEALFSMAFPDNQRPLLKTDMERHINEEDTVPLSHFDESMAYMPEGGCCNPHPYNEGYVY
ELF4, sequence (Q99607 whole entry): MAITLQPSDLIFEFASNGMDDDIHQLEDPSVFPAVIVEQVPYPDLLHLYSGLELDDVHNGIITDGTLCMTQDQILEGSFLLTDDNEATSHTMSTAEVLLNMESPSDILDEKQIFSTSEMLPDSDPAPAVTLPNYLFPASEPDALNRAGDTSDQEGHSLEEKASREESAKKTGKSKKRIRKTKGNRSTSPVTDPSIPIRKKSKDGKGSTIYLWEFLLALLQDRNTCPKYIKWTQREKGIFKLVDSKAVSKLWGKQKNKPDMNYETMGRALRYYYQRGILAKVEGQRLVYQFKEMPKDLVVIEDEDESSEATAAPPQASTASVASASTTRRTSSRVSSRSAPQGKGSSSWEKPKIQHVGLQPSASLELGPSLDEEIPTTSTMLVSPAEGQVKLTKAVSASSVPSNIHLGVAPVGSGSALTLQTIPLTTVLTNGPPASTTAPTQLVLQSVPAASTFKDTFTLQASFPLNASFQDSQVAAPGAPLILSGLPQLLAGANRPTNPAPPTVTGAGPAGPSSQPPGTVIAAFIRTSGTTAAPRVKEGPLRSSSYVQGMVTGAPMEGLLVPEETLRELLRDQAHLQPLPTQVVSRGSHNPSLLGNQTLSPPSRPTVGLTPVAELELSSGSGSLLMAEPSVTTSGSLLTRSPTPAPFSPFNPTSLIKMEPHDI
ELF1, sequence (P32519 whole entry): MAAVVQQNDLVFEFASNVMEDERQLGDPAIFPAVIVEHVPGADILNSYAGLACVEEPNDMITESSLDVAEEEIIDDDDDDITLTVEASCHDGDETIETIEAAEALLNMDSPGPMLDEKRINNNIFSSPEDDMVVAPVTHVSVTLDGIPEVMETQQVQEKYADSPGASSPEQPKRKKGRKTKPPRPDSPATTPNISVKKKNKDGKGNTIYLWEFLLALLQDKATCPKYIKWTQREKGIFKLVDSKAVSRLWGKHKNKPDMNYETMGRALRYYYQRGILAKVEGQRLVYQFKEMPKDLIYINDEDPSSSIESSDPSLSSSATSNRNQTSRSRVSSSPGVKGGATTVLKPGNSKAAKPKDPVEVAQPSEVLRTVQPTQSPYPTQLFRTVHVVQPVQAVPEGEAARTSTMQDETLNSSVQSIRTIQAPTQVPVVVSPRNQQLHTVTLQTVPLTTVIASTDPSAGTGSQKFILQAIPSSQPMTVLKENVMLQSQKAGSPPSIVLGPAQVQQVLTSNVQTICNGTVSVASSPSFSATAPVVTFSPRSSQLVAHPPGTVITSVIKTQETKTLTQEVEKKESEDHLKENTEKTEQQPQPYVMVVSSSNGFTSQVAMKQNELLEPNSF

## AATTAG
[1]
  binding signal: 1.18 fold enrichment (6-mer frequency, TF over GST control)
[2]
  binding signal: 1.09 fold enrichment (6-mer frequency, TF over GST control)
[3]
  binding signal: 1.13 fold enrichment (6-mer frequency, TF over GST control)
[4]
  binding signal: 1.11 fold enrichment (6-mer frequency, TF over GST control)
[5]
  binding signal: 1.12 fold enrichment (6-mer frequency, TF over GST control)
[6]
  binding signal: 1.06 fold enrichment (6-mer frequency, TF over GST control)
[7]
  binding signal: 1.1 fold enrichment (6-mer frequency, TF over GST control)
[8]
  binding signal: 1.11 fold enrichment (6-mer frequency, TF over GST control)
[9]
  binding signal: 1.09 fold enrichment (6-mer frequency, TF over GST control)
[10]
  binding signal: 1.07 fold enrichment (6-mer frequency, TF over GST control)
[11]
  binding signal: 1.12 fold enrichment (6-mer frequency, TF over GST control)
[12]
  binding signal: 1.39 fold enrichment (6-mer frequency, TF over GST control)
[13]
  binding signal: 1.08 fold enrichment (6-mer frequency, TF over GST control)
[14]
  binding signal: 1.15 fold enrichment (6-mer frequency, TF over GST control)
[15]
  binding signal: 1.14 fold enrichment (6-mer frequency, TF over GST control)
[16]
  binding signal: 1.12 fold enrichment (6-mer frequency, TF over GST control)
[17]
  binding signal: 1.13 fold enrichment (6-mer frequency, TF over GST control)
[18]
  binding signal: 1.69 fold enrichment (6-mer frequency, TF over GST control)
[19]
  binding signal: 1.14 fold enrichment (6-mer frequency, TF over GST control)
